Bioassay records: PubChem, National Center for Advancing Translational Sciences (NCATS)
HT1080 IDH1KD tx – qHTS for induction of synthetic lethality in tumor cells producing 2HG: qHTS for the HT-1080-IDH1KD cell line. Potency, µM (top dose mostly 46.1 µM), for inactives: top-dose activity, negative = toxicity, most hits filed as cytotoxic. 360,000 compounds, 2% hits. AID 686971, 2013. HT-1080 IDH1 knockdown viability, ATP luminescence, 48 h;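 note: potency is the fitted concentration of half-maximal effect; 0% = DMSO wells and -100% = cell-free medium wells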
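CellTiter-Glo luminescence after 48 h compound exposure at 37 degrees C of IDH1-knockdown HT-1080 cells in 5% FBS RPMI. %Activity scaled between DMSO wells and cell-free media wells, with curves fitted and assigned curve classes.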
ALOX12 inh – Primary qHTS assay for inhibitors of human arachidonate 12S-lipoxygenase (ALOX12): Round 2; Polyunsaturated fatty acid lipoxygenase ALOX12 (Homo sapiens), P18054; purified 12hLO, xylenol orange hydroperoxide absorbance; Potency, µM (series often up to 108 µM), for the others: top-dose activity change, negative = inhibition, hits mostly inhibitors; 580,000 compounds, 1.1% hits; AID 1671190, 2021; note: potency is the fitted concentration of half-maximal effect
Target sequence (P18054 whole entry, looked up): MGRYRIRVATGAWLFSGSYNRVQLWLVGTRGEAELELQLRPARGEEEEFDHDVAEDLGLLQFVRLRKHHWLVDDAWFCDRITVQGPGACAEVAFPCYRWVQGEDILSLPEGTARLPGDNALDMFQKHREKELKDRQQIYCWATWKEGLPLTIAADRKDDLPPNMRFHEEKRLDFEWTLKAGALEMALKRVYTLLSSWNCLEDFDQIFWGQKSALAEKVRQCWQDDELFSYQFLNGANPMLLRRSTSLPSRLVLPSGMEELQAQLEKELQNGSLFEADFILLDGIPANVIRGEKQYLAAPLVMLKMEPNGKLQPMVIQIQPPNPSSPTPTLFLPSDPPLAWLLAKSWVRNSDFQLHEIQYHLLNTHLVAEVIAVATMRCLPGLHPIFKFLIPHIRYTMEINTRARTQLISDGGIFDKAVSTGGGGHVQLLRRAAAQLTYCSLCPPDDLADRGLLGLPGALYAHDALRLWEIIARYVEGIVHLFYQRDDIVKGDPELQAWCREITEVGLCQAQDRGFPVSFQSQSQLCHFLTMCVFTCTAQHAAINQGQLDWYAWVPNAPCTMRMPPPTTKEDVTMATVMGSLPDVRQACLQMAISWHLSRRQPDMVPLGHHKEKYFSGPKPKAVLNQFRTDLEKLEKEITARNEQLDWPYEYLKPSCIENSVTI
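Purified human 12hLO at 150 nM in 25 mM Hepes, 0.01% Triton X-100, pH 7.0, preincubated 15 min at room temperature with compound. Reaction started with 40 uM arachidonic acid, 30 min at room temperature. Hydroperoxide measured by Fe-xylenol orange, 573/405 nm absorbance ratio.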
DT40 TDP1 CPT – qHTS for Inhibitors of human tyrosyl-DNA phosphodiesterase 1 (TDP1): qHTS in cells in presence of CPT; chicken DT40 Tdp1-/-;hTDP1 cells + 20 nM CPT, ATP luminescence, 48 h; Potency, µM (top dose mostly 46.2 µM), without a hit: top-dose activity change, negative = growth inhibition, hits mostly inhibitors; 420,000 compounds, 12% hits; note: potency is the fitted concentration of half-maximal effect; nearly all actives have a fitted effect of over 55% in size
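Chicken DT40 Tdp1-/- cells complemented with human TDP1, 400 cells/well, exposed to compounds plus 20 nM camptothecin for at least 48 h at 37 C; viability read as ATP content by CellTiter-Glo luminescence.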
HT1080-NT tox – qHTS for induction of synthetic lethality in tumor cells producing 2HG: qHTS for the HT-1080-NT fibrosarcoma cell line | HT-1080-NT fibrosarcoma viability, CellTiter-Glo ATP luminescence, 48 h | Potency, µM (series often up to 46.1 µM), for inactives: top-dose activity, negative = less viability, actives largely listed as cytotoxic | 360,000 compounds, 1.6% hits;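 note: NT is the 2HG producing partner of a matched IDH1 knockdown line; potency is the fitted concentration of half-maximal effect; 0% = DMSO-treated cells and -100% = media-only wells without cells; nearly all actives have a fitted effect of over 55% in size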
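Compounds were tested in concentration-response format on HT-1080-NT cells for 48 hours at 37 degrees C. Cell viability came from CellTiter-Glo luminescence; curves were classified by r2, response magnitude and activity.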
TDP1 cell noCPT – qHTS for Inhibitors of human tyrosyl-DNA phosphodiesterase 1 (TDP1): qHTS in cells in absence of CPT; AID 686978, 2013; 420,000 compounds, 15% hits; Potency, µM (titrated, usually from 46.2 µM), for inactives: top-dose activity change, negative = growth inhibition, usual class: inhibitors; DT40 Tdp1-/- hTDP1 cells, no CPT, ATP luminescence, 48 h; note: potency is the fitted concentration of half-maximal effect; nearly all actives have a fitted effect of over 55% in size
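Stably hTDP1-transfected Tdp1-null chicken DT40 cells were treated with library compounds minus camptothecin and grown for at least 48 hr at 37 °C, after which cellular ATP was quantified by luminescence.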
IL-1B inflam inh – qHTS for Inhibitors of Inflammasome Signaling: IL-1-beta AlphaLISA Primary Screen; THP-1 LPS/ATP IL-1B secretion, AlphaLISA, 16 h; hits give low values; activity change, % at 57.5 µM; 360,000 compounds, 4.7% hits; AID 743279, 2014; in the data active = activity change below about -50%; inconclusive = mostly about -30% to -49%
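THP-1 cells pretreated 1 hr with compounds (up to 57.5 uM final), then stimulated with LPS (250 ng/mL final) plus ATP (1.25 mM final); secreted IL-1B measured by AlphaLISA after 16 hr, decreased signal indicating inhibition.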
Numbers without * were called inactive; i = inactive; ? = inconclusive; · = no result given; [ ] = dose if it differs, or a comment. Many of the other results were omitted from the sample, so hits are more common in it than they were. Unless noted, calls come from the whole dose curve; as a rule, active = well fitted curve in the direction sought with a large enough effect; inconclusive = small, poorly fitted or top-dose-only effect, or another doubt; inactive = no such curve, though single readings can be large; an effect the other way counts as inactive or inconclusive. Unless noted, % is set by controls: 0 for no effect and ±100 for the full control effect.

SMILES | HT1080 IDH1KD tx | ALOX12 inh | DT40 TDP1 CPT | HT1080-NT tox | TDP1 cell noCPT | IL-1B inflam inh
O=C(O)c1c(Cl)c(Cl)c(Cl)c(Cl)c1-c1c2cc(I)c(=O)c(I)c-2oc2c(I)c(O)c(I)cc12 | · | 0.86µM* | ? | · | 15µM* | ·
CCCCNc1c(-c2ccc(SC3CCCCC3)cc2)nc2cnccn12 | ? | ? | 15µM* | ? | ? | -13
O=C(CSc1nc(Nc2ccccc2)nc(N2CCOCC2)n1)Nc1cccc([N+](=O)[O-])c1 | -7% | · | ? | -11% | ? | ?
Cc1ccc(S(=O)(=O)Nc2c(C)cc([N+](=O)[O-])cc2C)cc1 | 0% | -24% | -15% | -2% | ? | 0
CC1CCN(S(=O)(=O)c2ccc3c(ccc(=O)n3CC(=O)N3CCC4(CC3)OCCO4)c2)CC1 | · | 23% | · | · | · | ·
N#CCn1cc(/C=N/NC(=O)c2cc3c(ccc4ccccc43)o2)c2ccccc21 | 9.2µM* | 0% | 21µM* | ? | 12µM* | -4
Cc1cc(C)cc(C(O)c2ncc(-c3cccc(C(F)(F)F)c3)[nH]2)c1 (stereo not given) | ? | ? | ? | ? | ? | -9
Cc1ccc(C)c(Nc2nc3nonc3nc2Nc2cccc(C)c2C)c1 | · | -9% | 3.7µM* | · | 2.9µM* | ·
Cc1c(-c2cccc(Cl)c2)nc2ccccc2c1C(=O)NC1CCCCCCCCCCC1 | · | -15% | · | · | · | ·
COc1ccccc1C(=O)NC(CCSC)C(=O)NCCCn1nc(C)cc1C (stereo not given) | -4% | ? | -6% | -1% | -6% | -2
COc1cccc(N2CCN(C(=O)c3ccc4c(=O)n(CCc5ccccc5)c(=O)[nH]c4c3)CC2)c1 | · | -3% | 15µM* | · | 7.3µM* | ·
CCC1(C)CC(=O)c2c(ccc3oc(C(=O)NCc4ccccc4)c(C)c23)O1 (stereo not given) | · | -3% | 29µM* | · | 16µM* | ·
CCN1CCN(c2ncc3c(n2)CCN(Cc2cc(Br)cs2)C3)CC1 | · | 11µM* | 18µM* | · | 21µM* | ·
Cc1ccc(C(=O)N2CCCC(n3cc(-c4noc(C)n4)nn3)C2)cc1 (stereo not given) | · | 6% | · | · | · | ·
CCCc1sc(N2CCCC(C(N)=O)C2)nc1-c1ccccc1 (stereo not given) | -4% | -1% | ? | -4% | 18µM* | 2
COc1ccc(Nc2cc(C(=O)NCCCOC(C)C)c3ccccc3n2)c(OC)c1 | 13% | -7% | 16µM* | 1% | 16µM* | -6
COc1ccc(CCNc2oc(/C=C/c3cc(OC)c(OC)c(OC)c3)nc2C#N)cc1OC | · | -20% | 13µM* | · | 12µM* | ·
C/C(=N\O)c1cc2cc(Br)ccc2oc1=O | · | 6% | · | · | · | ·
CCOc1ccc(CNC(=O)c2ccc3c(c2)nc2n3CCCC2)cc1 | · | -2% | · | · | · | ·
Cc1ccc(NC(=O)CCN2C(=O)c3ccccc3Sc3ncccc32)cc1 | -15% | -32% | 16µM* | -1% | 16µM* | 23
N#Cc1nc(C2CC2)oc1N1CCN(CC(=O)NC(=O)NC2CC2)CC1 | · | -5% | · | · | · | ·
CCOc1ccc(-c2cc3nc(C4CCN(C(=O)OC(C)(C)C)CC4)c(C(=O)Nc4ccc(C)c(F)c4)cn3n2)cc1 | · | 7% | 9.2µM* | · | 7.3µM* | ·
CCc1ccc(N(C(=O)c2ccco2)C(C(=O)NC2CCCC2)c2ccco2)cc1 (stereo not given) | -18% | -10% | ? | -20% | 16µM* | ?
COc1ccccc1-c1ccc(NC(C)c2cn(C)nc2C)nn1 (stereo not given) | · | 15% | · | · | · | ·
Cc1sc2nc(CN3CCCC3)nc(N3CCN(S(=O)(=O)c4ccccc4)CC3)c2c1C | -26% | -2% | -27% | -16% | ? | ?
SMILES | HT1080 IDH1KD tx | ALOX12 inh | DT40 TDP1 CPT | HT1080-NT tox | TDP1 cell noCPT | IL-1B inflam inh
O=C(c1ccc(-n2cccc2)cc1)N1CCN(S(=O)(=O)c2cc(F)ccc2F)CC1 | · | -1% | · | · | · | ·
Cc1ccc(S(=O)(=O)N2CCN(C(=O)c3ccc(S(=O)(=O)N4CCCC4)cc3)CC2)cc1 | 3% | 1% | -6% | 6% | 11% | -11
CSc1ccc(S(=O)(=O)NCC(=O)OCC(=O)N2CCCC2=O)cc1[N+](=O)[O-] | -6% | -9% | ? | 1% | ? | -96*
CC(C)(C)CC(C)(C)N=C1NS(=O)(=O)c2cc([N+](=O)[O-])ccc21 | -4% | -1% | ? | -7% | 15µM* | -14
COc1cccc(-c2cc(C(F)(F)F)n3nc(-c4ccc(C)cc4)cc3n2)c1 | · | -28% | -22% | · | -15% | ·
COc1ccc2cc(CO)n(C)c2c1 | 11% | ? | 8.2µM* | 16% | ? | 27
CC1CCCC(NC(=O)CSCC#N)C1C (stereo not given) | · | 45% | · | · | · | ·
Cc1cccc(/C=C/c2onc(C)c2S(=O)(=O)N2CCC(C(=O)N3CCC(C)CC3)CC2)c1 | 9% | ? | 18µM* | 24% | 18µM* | -22
O=C(N/N=C/c1ccc(N2CCOCC2)cc1)C1CC1 | 0% | 3% | 8% | 0% | -19% | 8
Cc1ccc(C(=O)NCC(c2ccco2)N2CCc3ccccc32)cc1C (stereo not given) | -27% | -28% | 21µM* | -14% | 16µM* | -12
O=C(NCc1cccs1)c1cc(-c2ccccc2)nc2ccccc12 | -1% | -2% | 23µM* | -4% | 21µM* | 12
Cc1oc2ncnc(N3CCCCC3)c2c1C(=O)N1CCN(c2cccc(C(F)(F)F)c2)CC1 | · | -29% | 16µM* | · | 13µM* | ·
CCC(C)c1ccc(NC(=S)NCc2cccs2)cc1 (stereo not given) | ? | ? | ? | ? | ? | 0
COCCCNC(=O)c1ccc(Cn2c(SCc3cccc(C)c3)nc3cccnc32)cc1 | · | -16% | ? | · | ? | ·
C=CCn1c(SCc2ccccc2Cl)nnc1-c1sc2nc(C)cc(C)c2c1N | 12% | 151% | ? | ? | 23µM* | -12
c1ccc(-n2nnnc2Oc2ccc(-n3ccnc3)cc2)cc1 | 6% | -5% | -13% | 9% | -9% | -64*
COc1ccc(/C=C2\SC(=S)N(CC3CCCO3)C2=O)cc1 (stereo not given) | 4% | ? | 16% | 4% | -9% | -12
CCc1cc(Cn2nc(-c3ccccc3)cc2C(=O)NCc2ccccc2OC)on1 | -4% | -18% | ? | 4% | 21µM* | ?
